Experimental data taken from the supplement of paper PMC10849652.
The full data set covers some 7,900 targets. This sample favours those with a hit. About 0.6% of all pairs of compound and target were hits. Values without a mark were called inactive.

Columns and labels:
Assay in all cases: log2 fold change, soluble protein after heating vs DMSO (PISA); higher = thermal stabilisation; K562 cells, 10 uM, 30 min; active = over 0.2 and 3.5 SD of the protein, either way, in both replicates (recomputed)
[1] = compound: COC1=CC=C(C=C1)CN2C=CC3=C2C=C(C=C3)C(=O)NO
Method in brief: (§1)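 Aliquots of K562 cells (2×10^6 cells/mL) treated with 10 μM compound for 30 min were heated for 3 min over 48°C-58°C. After pooling and extraction in PBS with 0.5% NP-40 at 4°C, soluble protein from a 21,000xg, 90 min spin was quantified by TMTpro 16plex LC-MS/MS with channel sums equalised. Thermal stability is expressed against control samples, from duplicates, as a log2 fold change.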

[2] = compound: CON(C)C(=O)N1N=C(c2cc(F)ccc2F)S[C@@]1(CCCN)c1ccccc1 [filanesib]
Method in brief: as §1

[3] = compound: CO[C@H]1C[C@@H]2CC[C@@H](C)[C@@](O)(O2)C(=O)C(=O)N2CCCC[C@H]2C(=O)O[C@H]([C@H](C)C[C@@H]2CC[C@H](n3cnnn3)[C@H](OC)C2)CC(=O)[C@H](C)/C=C(\C)[C@@H](O)[C@@H](OC)C(=O)[C@H](C)C[C@H](C)/C=C/C=C/C=C/1C [zotarolimus]
Method in brief: as §1

[4] = compound: COc1cc(C(=O)O)ccc1NC(=O)[C@@H]1N[C@@H](CC(C)(C)C)[C@](C#N)(c2ccc(Cl)cc2F)[C@H]1c1cccc(Cl)c1F [idasanutlin]
Method in brief: as §1

[5] = compound: COc1cc(Nc2ncc3c(n2)-c2ccc(Cl)cc2C(c2c(F)cccc2OC)=NC3)ccc1C(=O)O [alisertib]
Method in brief: as §1

[6] = compound: COc1cc2nc(-c3cc(F)ccc3O)nc(N[C@@H]3CNC[C@H]3C(C)(C)O)c2cc1OC
Method in brief: as §1

[7] = compound: COc1cc2ncnc(Nc3ccc(F)c(Cl)c3)c2cc1OCCCN1CCOCC1 [gefitinib]
Method in brief: as §1

[8] = compound: COc1cccc2cc(-c3nc([C@H]4CC[C@H](C(=O)O)CC4)n4ncnc(N)c34)[nH]c12
Method in brief: as §1

[9] = compound: CS(=O)(=O)CCNCc1ccc(-c2ccc3ncnc(Nc4ccc(OCc5cccc(F)c5)c(Cl)c4)c3c2)o1 [lapatinib]
Method in brief: as §1

[10] = compound: CS(=O)(=O)N1CCN(Cc2cc3nc(-c4cccc5[nH]ncc45)nc(N4CCOCC4)c3s2)CC1 [pictilisib]
Method in brief: as §1

[11] = compound: CS(=O)(=O)c1ccc(-c2cnc(N)c(C(=O)Nc3ccccc3)n2)cc1
Method in brief: as §1

[12] = compound: C[C@@H](Oc1cc(-c2cnn(C3CCNCC3)c2)cnc1N)c1c(Cl)ccc(F)c1Cl [crizotinib]
Method in brief: as §1

[13] = compound: C[C@@H]1COCCN1C2=NC(=NC(=C2)C3(CC3)S(=O)(=O)C)C4=C5C=CNC5=CC=C4
Method in brief: as §1

[14] = compound: C[C@H](C1=CC=C(C=C1)C(=O)NC2=C3C=CNC3=NC=C2)N
Method in brief: as §1

[15] = compound: C[C@H](Nc1ncnc2nc[nH]c12)c1cc2cccc(Cl)c2c(=O)n1-c1ccccc1 [duvelisib]
Method in brief: as §1

[16] = compound: Cc1cc(Nc2cc(CN3CCOCC3)c3nc(C)c(Cc4ccc(Cl)cc4F)n3n2)n[nH]1 [gandotinib]
Method in brief: as §1

[17] = compound: Cc1cc(Nc2cc(N3CCN(C)CC3)nc(Sc3ccc(NC(=O)C4CC4)cc3)n2)n[nH]1 [tozasertib]
Method in brief: as §1

[18] = compound: Cc1cc(SCc2sc(-c3ccc(C(F)(F)F)cc3)nc2C)ccc1OCC(=O)O
Method in brief: as §1

[19] = compound: Cc1ccc(-n2nc(C(C)(C)C)cc2NC(=O)Nc2ccc(OCCN3CCOCC3)c3ccccc23)cc1 [doramapimod]
Method in brief: as §1

[20] = compound: Cc1ccc(C(=O)N(CCCN)[C@@H](c2nc3cc(Cl)ccc3c(=O)n2Cc2ccccc2)C(C)C)cc1 [ispinesib]
Method in brief: as §1

UniProt Q96DF8, sequence (Q96DF8 whole entry, looked up): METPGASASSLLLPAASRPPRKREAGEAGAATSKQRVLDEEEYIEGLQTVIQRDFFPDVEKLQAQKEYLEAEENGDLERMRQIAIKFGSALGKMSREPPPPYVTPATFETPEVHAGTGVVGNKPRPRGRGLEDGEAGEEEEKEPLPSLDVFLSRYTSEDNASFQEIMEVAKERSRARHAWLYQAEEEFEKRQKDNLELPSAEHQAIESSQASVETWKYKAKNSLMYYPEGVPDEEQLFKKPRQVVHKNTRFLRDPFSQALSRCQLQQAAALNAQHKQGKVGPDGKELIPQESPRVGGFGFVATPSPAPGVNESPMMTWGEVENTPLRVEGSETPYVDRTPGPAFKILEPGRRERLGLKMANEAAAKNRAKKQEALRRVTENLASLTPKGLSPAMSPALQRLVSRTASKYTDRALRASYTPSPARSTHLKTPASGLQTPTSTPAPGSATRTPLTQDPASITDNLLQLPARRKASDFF
UniProt Q9H467, sequence (Q9H467 whole entry, looked up): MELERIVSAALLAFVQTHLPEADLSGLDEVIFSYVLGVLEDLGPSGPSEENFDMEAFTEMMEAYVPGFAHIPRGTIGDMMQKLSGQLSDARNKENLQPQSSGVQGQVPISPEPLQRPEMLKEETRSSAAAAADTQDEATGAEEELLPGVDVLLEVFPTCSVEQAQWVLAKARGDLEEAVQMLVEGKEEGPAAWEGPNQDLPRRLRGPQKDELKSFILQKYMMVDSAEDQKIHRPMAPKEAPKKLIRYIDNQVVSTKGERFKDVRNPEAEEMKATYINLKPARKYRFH
UniProt Q13011, sequence (Q13011 whole entry, looked up): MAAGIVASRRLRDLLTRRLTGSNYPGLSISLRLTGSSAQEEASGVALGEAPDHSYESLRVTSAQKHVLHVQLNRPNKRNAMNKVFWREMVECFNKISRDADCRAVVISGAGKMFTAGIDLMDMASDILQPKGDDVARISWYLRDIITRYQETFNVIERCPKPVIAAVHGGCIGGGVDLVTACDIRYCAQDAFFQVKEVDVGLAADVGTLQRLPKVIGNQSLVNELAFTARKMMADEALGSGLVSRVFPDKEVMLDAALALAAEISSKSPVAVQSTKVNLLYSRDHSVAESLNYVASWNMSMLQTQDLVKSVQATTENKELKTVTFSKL
UniProt Q9NQI0, sequence (Q9NQI0 whole entry, looked up): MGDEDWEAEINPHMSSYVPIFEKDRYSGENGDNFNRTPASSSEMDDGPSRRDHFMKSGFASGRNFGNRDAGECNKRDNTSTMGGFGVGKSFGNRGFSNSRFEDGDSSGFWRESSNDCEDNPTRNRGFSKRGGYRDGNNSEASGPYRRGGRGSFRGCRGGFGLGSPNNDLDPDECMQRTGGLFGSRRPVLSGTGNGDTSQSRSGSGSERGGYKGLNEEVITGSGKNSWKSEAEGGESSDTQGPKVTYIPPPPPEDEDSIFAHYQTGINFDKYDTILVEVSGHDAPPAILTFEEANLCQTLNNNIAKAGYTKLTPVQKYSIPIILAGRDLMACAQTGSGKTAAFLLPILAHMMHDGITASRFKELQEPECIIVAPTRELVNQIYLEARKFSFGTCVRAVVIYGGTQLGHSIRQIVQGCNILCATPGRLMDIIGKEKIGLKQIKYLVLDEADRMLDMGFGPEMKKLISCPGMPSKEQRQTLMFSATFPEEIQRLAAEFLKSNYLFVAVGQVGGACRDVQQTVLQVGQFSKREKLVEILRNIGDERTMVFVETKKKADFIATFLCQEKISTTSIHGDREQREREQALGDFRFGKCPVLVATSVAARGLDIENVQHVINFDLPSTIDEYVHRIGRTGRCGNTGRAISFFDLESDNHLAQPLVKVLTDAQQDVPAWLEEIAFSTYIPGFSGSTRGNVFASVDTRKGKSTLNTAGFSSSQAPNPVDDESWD
UniProt Q7Z7A3, sequence (Q7Z7A3 whole entry, looked up): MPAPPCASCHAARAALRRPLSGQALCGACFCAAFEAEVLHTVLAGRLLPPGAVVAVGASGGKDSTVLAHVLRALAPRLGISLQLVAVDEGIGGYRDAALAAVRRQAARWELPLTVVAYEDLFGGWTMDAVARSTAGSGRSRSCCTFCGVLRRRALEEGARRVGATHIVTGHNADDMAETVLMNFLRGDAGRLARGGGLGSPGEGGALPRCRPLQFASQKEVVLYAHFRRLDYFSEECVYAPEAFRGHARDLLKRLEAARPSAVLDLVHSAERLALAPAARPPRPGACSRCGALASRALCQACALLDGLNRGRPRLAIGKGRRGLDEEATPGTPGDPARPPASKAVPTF
UniProt Q8N5C7, sequence (Q8N5C7 whole entry, looked up): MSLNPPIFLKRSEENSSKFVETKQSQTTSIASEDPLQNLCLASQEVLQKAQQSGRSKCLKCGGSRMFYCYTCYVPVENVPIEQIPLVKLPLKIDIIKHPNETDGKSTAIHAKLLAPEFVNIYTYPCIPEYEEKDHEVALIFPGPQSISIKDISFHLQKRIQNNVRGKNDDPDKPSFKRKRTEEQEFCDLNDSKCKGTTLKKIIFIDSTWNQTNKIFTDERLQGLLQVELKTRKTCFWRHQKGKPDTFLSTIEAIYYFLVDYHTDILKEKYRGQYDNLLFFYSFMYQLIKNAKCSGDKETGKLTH
UniProt Q9UBM7, sequence (Q9UBM7 whole entry, looked up): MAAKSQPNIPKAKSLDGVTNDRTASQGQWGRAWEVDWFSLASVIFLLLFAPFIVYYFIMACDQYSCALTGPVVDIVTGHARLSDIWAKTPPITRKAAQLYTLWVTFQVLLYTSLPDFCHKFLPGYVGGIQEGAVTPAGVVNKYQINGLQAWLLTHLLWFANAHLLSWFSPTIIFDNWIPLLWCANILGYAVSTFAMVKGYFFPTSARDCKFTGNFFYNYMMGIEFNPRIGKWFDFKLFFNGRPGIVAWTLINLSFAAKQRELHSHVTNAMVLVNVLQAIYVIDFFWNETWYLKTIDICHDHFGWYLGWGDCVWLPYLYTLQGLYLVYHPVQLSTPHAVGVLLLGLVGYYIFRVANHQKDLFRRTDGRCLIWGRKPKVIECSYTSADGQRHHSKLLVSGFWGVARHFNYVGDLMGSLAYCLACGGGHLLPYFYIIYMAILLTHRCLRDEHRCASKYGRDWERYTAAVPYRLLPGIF
UniProt P18074, sequence (P18074 whole entry, looked up): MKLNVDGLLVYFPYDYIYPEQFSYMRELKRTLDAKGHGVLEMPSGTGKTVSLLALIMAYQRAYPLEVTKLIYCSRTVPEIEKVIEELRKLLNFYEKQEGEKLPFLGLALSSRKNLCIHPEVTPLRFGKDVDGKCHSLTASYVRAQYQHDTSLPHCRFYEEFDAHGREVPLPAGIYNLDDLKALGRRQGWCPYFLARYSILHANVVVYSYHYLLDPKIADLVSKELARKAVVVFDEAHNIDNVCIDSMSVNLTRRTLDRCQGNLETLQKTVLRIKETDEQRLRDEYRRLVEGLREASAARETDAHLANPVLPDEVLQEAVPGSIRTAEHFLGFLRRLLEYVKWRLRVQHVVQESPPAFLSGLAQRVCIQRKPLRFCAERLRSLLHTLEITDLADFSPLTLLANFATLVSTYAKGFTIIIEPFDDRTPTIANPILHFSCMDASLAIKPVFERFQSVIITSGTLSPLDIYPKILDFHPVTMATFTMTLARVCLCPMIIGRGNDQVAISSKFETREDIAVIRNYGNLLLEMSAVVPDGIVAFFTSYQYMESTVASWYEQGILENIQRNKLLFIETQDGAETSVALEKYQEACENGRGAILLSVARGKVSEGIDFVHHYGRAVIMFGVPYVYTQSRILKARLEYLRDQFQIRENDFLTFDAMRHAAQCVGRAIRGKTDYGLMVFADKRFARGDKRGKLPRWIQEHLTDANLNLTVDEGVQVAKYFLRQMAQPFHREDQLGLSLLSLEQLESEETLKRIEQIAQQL
UniProt Q7L014, sequence (Q7L014 whole entry, looked up): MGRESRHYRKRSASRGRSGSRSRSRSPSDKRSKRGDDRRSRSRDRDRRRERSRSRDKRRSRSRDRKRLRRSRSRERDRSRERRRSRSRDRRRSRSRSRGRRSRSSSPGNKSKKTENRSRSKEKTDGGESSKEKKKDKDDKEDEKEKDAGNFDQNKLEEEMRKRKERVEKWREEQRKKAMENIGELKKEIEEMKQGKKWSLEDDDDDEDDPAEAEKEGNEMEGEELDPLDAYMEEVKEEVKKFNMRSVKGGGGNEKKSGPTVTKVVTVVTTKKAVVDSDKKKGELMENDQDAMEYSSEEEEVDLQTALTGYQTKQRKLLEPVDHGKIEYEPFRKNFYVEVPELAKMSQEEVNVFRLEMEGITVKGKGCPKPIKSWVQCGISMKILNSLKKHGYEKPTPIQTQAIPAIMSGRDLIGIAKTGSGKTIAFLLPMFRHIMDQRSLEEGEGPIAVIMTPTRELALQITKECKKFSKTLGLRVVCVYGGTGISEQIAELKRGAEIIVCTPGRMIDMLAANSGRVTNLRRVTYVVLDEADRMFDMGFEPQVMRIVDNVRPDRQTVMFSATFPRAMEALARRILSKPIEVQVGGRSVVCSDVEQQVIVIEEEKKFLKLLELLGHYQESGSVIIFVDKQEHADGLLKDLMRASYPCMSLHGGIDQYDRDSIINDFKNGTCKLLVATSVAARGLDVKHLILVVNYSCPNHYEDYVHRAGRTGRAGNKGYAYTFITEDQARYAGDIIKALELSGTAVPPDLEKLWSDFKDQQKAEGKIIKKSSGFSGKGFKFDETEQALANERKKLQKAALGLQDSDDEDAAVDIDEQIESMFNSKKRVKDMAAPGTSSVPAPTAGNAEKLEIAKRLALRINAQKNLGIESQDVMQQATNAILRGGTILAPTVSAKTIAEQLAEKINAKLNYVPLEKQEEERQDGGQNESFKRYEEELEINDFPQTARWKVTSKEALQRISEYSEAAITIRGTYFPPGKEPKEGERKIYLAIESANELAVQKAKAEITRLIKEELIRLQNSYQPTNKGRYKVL

Target | log2 fold change [1] | log2 fold change [2] | log2 fold change [3] | log2 fold change [4] | log2 fold change [5] | log2 fold change [6] | log2 fold change [7] | log2 fold change [8] | log2 fold change [9] | log2 fold change [10] | log2 fold change [11] | log2 fold change [12] | log2 fold change [13] | log2 fold change [14] | log2 fold change [15] | log2 fold change [16] | log2 fold change [17] | log2 fold change [18] | log2 fold change [19] | log2 fold change [20]
ECH1 (UniProt Q13011) | -0.008 | -0.215 | -0.05 | -0.134 | 0.033 | 0.045 | -0.032 | 0.02 | -0.011 | 0.033 | 0.025 | -0.086 | 0.068 | -0.011 | 0.04 | -0.195 | 0.434 (active) | -0.008 | -0.023 | -0.208
EXOC1 (UniProt Q9NV70) | -0.056 | 0.01 | 0.038 | -0.084 | 0.015 | 0.131 | -0.045 | -0.129 | -0.011 | -0.021 | -0.036 | -0.336 | -0.007 | 0.174 | -0.013 | -0.179 | -0.016 | 0.067 | 0.138 | -0.472 (active)
EXOC7 (UniProt Q9UPT5) | 0.023 | 0.032 | 0.01 | -0.076 | -0.024 | 0.149 | -0.054 | -0.053 | -0.031 | -0.057 | -0.062 | -0.25 | -0.028 | 0.034 | 0.027 | -0.122 | 0.027 | 0.05 | -0.029 | -0.346 (active)
DTWD1 (UniProt Q8N5C7) | -0.227 | -0.081 | 0.031 | -0.115 | -0.057 | 0.078 | 0.069 | 0.031 | 0.044 | 0.124 | 0.053 | 0.067 | 0.061 | 0.014 | 0.015 | 0.098 | 0.029 | 0.012 | 0.009 | -0.001
DDX46 (UniProt Q7L014) | 0.109 | -0.003 | 0.046 | 0.029 | 0.434 | 0.001 | 0.041 | -0.005 | 0.026 | 0.117 | 0.12 | 0.1 | 0.185 | -0.025 | 0.144 | -0.144 | 0.109 | 0.235 | -0.087 | 0.197
CTU1 (UniProt Q7Z7A3) | 0.045 | -0.193 | 0.022 | -0.037 | -0.063 | -0.061 | -0.024 | 0.025 | -0.085 | -0.005 | 0.005 | -0.132 | 0.081 | -0.032 | -0.012 | -0.015 | -0.026 | 0.058 | -0.049 | -0.082
DDX4 (UniProt Q9NQI0) | -0.474 | 0.186 | 0.004 | 0.42 | 0.172 | 0.368 | 0.048 | -0.715 | -0.399 | 0.17 | 0 | 0.018 | 0.013 | 0.544 | 0.265 | 0.112 | -0.042 | -0.232 | -0.021 | -0.529
DHCR7 (UniProt Q9UBM7) | -0.182 | -0.025 | -0.088 | -0.278 | 0.01 | 0.101 | 0.088 | -0.167 | -0.009 | -0.115 | -0.003 | 0.192 | -0.085 | 0.089 | -0.029 | -0.304 | -0.055 | 0.051 | 0.049 | -0.056
EEF1AKNMT (UniProt Q8N6R0) | -0.256 | -0.052 | 0.096 | 0.013 | -0.035 | 0.037 | 0.065 | -0.037 | -0.014 | 0 | -0.011 | -0.059 | 0.006 | 0.111 | -0.047 | -0.09 | 0.071 | 0.153 | 0.077 | -0.072
ERCC2 (UniProt P18074) | -0.024 | 0.018 | 0.068 | 0.063 | 0.001 | -0.061 | -0.03 | -0.021 | 0.049 | 0.042 | 0.011 | 0.059 | -0.046 | -0.013 | -0.035 | -0.035 | -0.014 | 0.08 | 0.031 | -0.045
FAM118A (UniProt Q9NWS6) | 0.213 | -0.15 | 0.032 | -0.323 | 0.383 | 0.023 | 0.022 | -0.044 | 0 | 0.207 | -0.028 | -0.112 | 0.044 | 0.036 | -0.006 | -0.44 | -0.088 | 0.097 | -0.02 | 0.034
DNAJB1 (UniProt P25685) | 0.07 | -0.013 | 0.007 | -0.032 | -0.063 | 0.046 | 0.06 | 0.003 | -0.032 | 0.005 | -0.004 | -0.004 | 0.084 | 0 | 0.045 | -0.041 | -0.001 | 0.059 | -0.018 | 0.019
CUEDC2 (UniProt Q9H467) | 0.233 | 0.018 | 0 | 0.005 | -0.035 | -0.018 | 0.168 | 0.023 | -0.035 | 0.014 | 0.028 | -0.029 | 0.026 | -0.113 | 0.048 | -0.017 | 0.109 | 0.012 | -0.087 | 0.024
DNAJC1 (UniProt Q96KC8) | -0.023 | -0.138 | -0.039 | -0.064 | 0.001 | -0.17 | 0.008 | 0.022 | -0.078 | 0.017 | -0.021 | -0.148 | 0.009 | 0.023 | 0.027 | -0.094 | -0.035 | 0.009 | 0.002 | -0.356 (active)
ESS2 (UniProt Q96DF8) | -0.022 | 0.046 | -0.019 | 0.052 | -0.125 | -0.037 | -0.088 | 0.005 | 0.073 | -0.083 | -0.081 | -0.079 | 0.016 | 0.031 | -0.069 | 0.004 | -0.029 | -0.044 | 0.02 | -0.053
CYFIP1 (UniProt Q7L576) | 0.053 | -0.027 | 0.039 | -0.028 | 0.061 | -0.004 | 0.008 | 0.013 | 0.023 | 0.097 | 0.038 | -0.029 | 0.063 | -0.042 | 0.031 | -0.079 | 0 | 0.038 | -0.026 | 0.031
